Screens (PubChem BioAssay)
ClpP mod – qHTS Assay for Activators of ClpP; ATP-dependent Clp protease proteolytic subunit (Bacillus subtilis (strain 168)), P80244; purified B. subtilis ClpP, FRET peptide cleavage, 20 min; Potency, µM (top dose mostly 57.5 µM), inactives show at the top dose activity change, negative = active; hit rate 1.9% among 340,000; AID 651965, 2013; active = well fitted falling curve with a large enough effect; inconclusive = small, poorly fitted or top-dose-only effect; inactive = no such curve, though single readings can be large or run the other way; note: the source files actives as falling curves though it sought activators and does not explain the sign; nearly all actives have a fitted effect of over 65% in size
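Buffer: 100 mM Tris/HCl pH8, 100 mM KCl, 0.05% low protease BSA, 2.5% glycerol, 0.01% Tween-20. ClpP 10 microg/mL final; 20 min RT; delta FRET normalized to ADEP and DMSO controls.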
PINK1 expr mod – modulators of PINK1 expression | PINK1 immunofluorescence, high-content cytometry, 24 h | Potency, µM (top dose mostly 76.6 µM), for inactives: top-dose activation (PINK1 increase), usual class: activators | hit rate 0.2% among 410,000; active = well fitted activation curve with a large enough effect; inconclusive = small, poorly fitted or top-dose-only effect; cell line not stated here; note: % of control where 0% means no effect; nearly all actives have a fitted effect of over 65% in size
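Readout is PINK1 immunofluorescence, quantified alongside mitochondrial, cell and nuclear markers by laser-scanning microplate cytometry. Cells from a stable line were exposed to compound titrations (5 concentrations) for 24 hours, with CCCP controls.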
Sfp PPTase inh – blocks B. subtilis Sfp PPTase activity. Q9F4F7. Biochemical Sfp PPTase activity, qHTS. Potency, µM, for the others: largest response in the series, negative = inhibition, usual class: inhibitors. hit rate 3.5% among 310,000. AID 1490;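 note: the enzyme is Sfp with the accession as filed and its product quenches rhodamine fluorescence; 0% = enzyme reaction without inhibitor and -100% = no enzyme wells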
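Buffer: 50 mM Hepes-Na pH 7.6, 10 mM MgCl2, 0.01% Nonidet P-40, 0.01% BSA. Enzyme 15 nM, pre-exposed to compound 15 min; substrates then added and fluorescence change tracked over 30 min.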
Gal4-VP16 FLuc – counter-screen for ROR gamma inhibitors: Gal4-VP16 reporter; Drosophila S2 Gal4-VP16 UAS-luciferase, luminescence, 20 h; Potency, µM (top dose mostly 53.6 µM), for inactives: at the top dose activity, negative = inhibition, usual class: inhibitors; hit rate 3.5% among 310,000;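 note: Gal4-VP16 expression switched on by copper sulfate through the metallothionein promoter; % is set by controls: 0 for no effect and ±100 for the full control effect; nearly all actives have a fitted effect of over 50% in size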
RORgamma inh – ROR gamma (mouse) transcription inhibition | P51450 | hit rate 5.4% among 310,000 | AID 2551 | Drosophila S2 Gal4-RORgamma UAS-luciferase reporter, 20 h | Potency, µM (titrated, usually from 53.6 µM), without a hit: at the top dose activity change, negative = inhibition, usual class: inhibitors; note: % is set by controls: 0 for no effect and ±100 for the full control effect; nearly all actives have a fitted effect of over 60% in size
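Stable Schneider cell line, Gal4 DNA-binding domain fused to ROR gamma, UAS-luciferase. Cmpd 1 hr RT → CuSO4 700 uM final → 20 hr RT → luciferase reagent 10 min → luminescence.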
Epigenetic derep – regulators of epigenetic silencing causing reporter derepression in mouse cells | hit rate 0.2% among 280,000 | murine LDR cells, GFP reporter derepression, 30 h | AID 1865 | Potency, µM (highest dose often 53.9 µM), inactives show top-dose GFP activation, most hits filed as activators; note: % of control where 0% means no effect; nearly all actives have a fitted effect of over 60% in size
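GFP-positive cell count by laser-scanning cytometry (objects 20–120 um) after 30 h, 37 C compound exposure of murine LDR cells; reporter is CMV-GFP integrated at a silenced locus, inducible by HDAC or DNMT inhibitors.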
* marks the source's active call; other numbers are inactive results; ? = inconclusive; nt = no result given; [ ] = remark or other dose. The list is not random: actives were taken first. Their share in the collection is about 8.1%. Unless noted, calls come from the whole dose curve; as a rule, active = well fitted curve in the direction sought with a large enough effect; inconclusive = small, poorly fitted or top-dose-only effect, or another doubt; inactive = no such curve, though single readings can be large; an effect the other way counts as inactive or inconclusive. Potency is the fitted concentration of half-maximal effect.

SMILES	ClpP mod	PINK1 expr mod	Sfp PPTase inh	Gal4-VP16 FLuc	RORgamma inh	Epigenetic derep
CCC1CCCCN1Cc1ccc(OC)c(C)c1C (stereo not drawn)	0%	-3%[38.3 µM]	-3%	4%	11µM*	1%
Cc1ccc(/C=N/N=C/c2ccc(C)s2)s1	0%	14%	-30%	-24%	7.9µM*	-2%
Cc1cn(C)c(CC(=O)N2CCN(c3cccc(C(F)(F)F)c3)CC2)c1C(=O)O	0%	-1%	nt	nt	nt	-1%
C=CCS/C(N)=N\N=C\c1c(O)ccc2ccccc12	0%	0%	1%	3.2µM*	0.5µM*	2%
COc1ccc(-c2cc(C(F)(F)F)n3ncc(C(=O)NCc4ccco4)c3n2)cc1	-14%	3%	56µM*	-27%	-23%	2%
COc1ccc(C(=O)Nc2ccncc2)cc1OC	-1%	nt	-9%	-9%	11%	2%
COc1ccc(Br)cc1C1CC(=O)N2CN(C)CSC2=C1C#N (stereo not drawn)	-2%	-1%	2.2µM*	-2%	16µM*	1%
CCOc1cccc(C(=O)NC(=S)Nc2ccccc2)c1	4%	0%	-27%	?	4.5µM*	1%
COc1ccc(/C=C(\C#N)C(=O)NC(C)c2ccccc2)cc1O (stereo not drawn)	nt	3%	-16%	-2%	13%	nt
Cc1cccc(NC(=S)Nc2cccc3ccccc23)c1	3%	0%	-23%	8.9µM*	7.1µM*	nt
COc1cccc(-c2ccc(NC(=O)C3CCCN(Cc4ccccn4)C3)cc2)c1 (stereo not drawn)	-1%	2%	nt	nt	nt	nt
CC(C)C1N=C2c3ccccc3N=C(SCC(=O)NCc3ccc(Cl)cc3)N2C1=O (stereo not drawn)	4%	0%	nt	nt	nt	-3%
Cc1ccc2[nH]c(=O)c(CN(Cc3ccco3)C(=O)c3cccs3)cc2c1	nt	nt	7%	-6%	-36%	-2%
S=c1[nH]cc(-c2ccccc2)n1-c1cccc(Cl)c1	-5%	3%	-9%	4.5µM*	2.5µM*	-2%
COc1ccc(C(=O)O/N=C(\N)c2ccccc2)cc1OC	-1%	1%	11%	-22%	-6%	nt
COc1ccccc1/C=C/C=N/N1CCN(Cc2ccccc2)CC1	-1%	-1%	-18%	?	9%	-3%
CCc1nnc(NC(=O)c2ccc(S(=O)(=O)N3CCCc4ccccc43)cc2)o1	0%	nt	6%	0.56µM*	0.35µM*	-1%
C/C(Cn1nnc([N+](=O)[O-])n1)=N\NC(=O)c1cccc(Cl)c1	0%	3%[38.3 µM]	10%	?	10µM*	-1%
COc1ccc(CNC(=O)C2CCCCN2S(=O)(=O)c2ccc(F)cc2)cc1 (stereo not drawn)	-4%	3%	nt	nt	nt	1%
O=C(N/N=C/c1cc([N+](=O)[O-])ccc1O)C(O)(c1ccccc1)c1ccccc1	nt	6%	-4%	0.89µM*	0.89µM*	nt
CCOC(=O)N/N=C1/C[C@@H](O)[C@@H](O)[C@@H]2[C@@H]3C(=O)N(c4cccc(Oc5ccccc5)c4)C(=O)[C@H]3CC[C@@H]12	nt	nt	5%	-8%[10 µM]	2%[10 µM]	2%[10.1 µM]
COc1ccc(CNC(=O)C(=O)NCC(c2ccco2)S(=O)(=O)c2cccs2)cc1 (stereo not drawn)	2%	3%	nt	nt	nt	3%
CCCCCC(=O)NC(=S)Nc1ccc(Br)cc1C	-1%	7%	25%	?	10µM*	-1%
CC1CC(C)(C)NC(=S)N1CCCC(=O)Nc1ccc2c(c1)OCCO2 (stereo not drawn)	1%	1%	16%	-12%	28%	-4%
Cc1c(C(=O)NC(=S)Nc2ccccc2N2CCCC2)cccc1[N+](=O)[O-]	0%	2%	?	-100%	?	0%
SMILES	ClpP mod	PINK1 expr mod	Sfp PPTase inh	Gal4-VP16 FLuc	RORgamma inh	Epigenetic derep
Cc1ccc(C)c(NC(=O)Cn2c(=O)n(Cc3ccco3)c(=O)c3oc4ccccc4c32)c1	32µM*	1%	nt	nt	nt	?
Cc1sc(NC(=O)C2CCCCC2C(=O)O)c(C(N)=O)c1-c1ccc(C(C)(C)C)cc1 (stereo not drawn)	-5%	3%	79µM*	-8%	?	-1%
O=C(N/N=C/c1ccco1)c1cc(-c2ccc3ccccc3c2)n[nH]1	-4%	1%	-5%	?	?	?
Cc1nn(C)c2c1c(-c1ccccc1)cc(=O)n2CC(=O)NC(C)(C)C	4%	2%	nt	nt	nt	0%
COc1ccc(N(C(=O)c2cccc(C)c2)S(=O)(=O)c2ccc(C)cc2)cc1	1%	1%	nt	nt	nt	0%
Cc1cc(-c2ccccc2)n(-c2cc(N/N=C/c3ccccc3O)ncn2)n1	-15%	5%	7%	5.6µM*	11µM*	0%
Cc1cc2oc(=O)c(CC(=O)O)c(C)c2c2occ(-c3ccccc3)c12	32µM*	0%	nt	nt	nt	-2%
COc1ccc(C2NC(=S)N(c3ccccc3)C(C)=C2C(=O)Nc2ccccc2)cc1 (stereo not drawn)	-2%	-1%	89µM*	?	0%	-3%
COc1cc(OC)c(-n2cc(-c3ccc(OC)c(OC)c3)[nH]c2=S)cc1Cl	-9%	8%	-12%	16µM*	7.9µM*	nt
O=C(NCCSc1c[nH]c2ccccc12)c1ccccc1Cl	0%	1%	nt	nt	nt	0%
COCCNC(=O)c1nn(-c2ccc(Cl)cc2)nc1CO	14µM*	0%	nt	nt	nt	-4%
COc1cc(-c2n[nH]c(=S)n2-c2cccc(C(F)(F)F)c2)cc(OC)c1OC	-4%	3%	-20%	2%	24%	5%
CCc1ccccc1N(C)S(=O)(=O)c1ccc2[nH]cc(C(=O)NCCOC)c(=O)c2c1	28µM*	0%	nt	nt	nt	-1%
CCOC(=O)c1c(NC(=O)COC(=O)c2ccc(O)cc2)sc(C(=O)NC)c1C	nt	3%	nt	nt	nt	nt
COC(=O)c1sccc1S(=O)(=O)N(CC(=O)NCc1ccccc1)c1ccccc1	-2%	2%	nt	nt	nt	2%
CN(C)c1ccc(/C=N/NC(=O)CCC(=O)NCc2ccccc2)cc1	10µM*	3%	2%	-13%	-4%	0%
Cc1cc(OCC(=O)Nc2cc(-c3nc4ccccc4[nH]3)ccc2C)ccc1Cl	4%	3%	nt	nt	nt	13%
COc1ccc2c(c1)C1=C(CC2)C(c2ccc(C)cc2)NC(=S)N1 (stereo not drawn)	-8%	1%	4%	2.8µM*	0.71µM*	2%
COc1ccc2c3c(c(=O)oc2c1OCC(N)=O)CCCC3	28µM*	-1%	20%	-4%	11%	-1%
c1ccc(-c2ccccc2-c2nc(-c3cccnc3)no2)cc1	-2%	0%	-15%	-3%	-9%	0%
O=C(COc1ccc(S(=O)(=O)NC2CCCCC2)cc1)NCc1ccccn1	-3%	nt	12%	-2%	17%	0%
COc1cc(OC)cc(C(=O)NC(=S)Nc2nnn(C)n2)c1	-1%	0%	35µM*	25µM*	?	1%
CCC(Sc1nc(C)cc(C)n1)C(=O)Nc1cc(C)on1 (stereo not drawn)	nt	1%	9%	6%	20%	8%
O=C(N/N=C/c1cc(O)ccc1Br)c1cccnc1	-4%	-2%	24%	1.3µM*	1.8µM*	nt
